The campaign covered roughly 39,000 compounds. About 3,300 (8.5%) were called active. For the sample, actives were picked, then their nearest neighbours and some compounds at random.

This experiment concerns HepG2. Kind of experiment: cytotoxicity call (relative viability < 0.9). The following applies: 10 µM.
On to `C[C@@H]1CN([C@@H](C)CO)C(=O)Cc2cc(NC(=O)CCN3CCOCC3)ccc2O[C@@H]1CN(C)S(=O)(=O)c1ccccc1`, for which the cytotoxicity call was “inactive”.

In the case of `COc1ccc(S(=O)(=O)Nc2ccc3c(c2)C(=O)N([C@@H](C)CO)C[C@@H](C)[C@@H](CN(C)C(=O)Nc2cccc4ccccc24)OCCCC[C@H](C)O3)cc1`, the cytotoxicity call was “inactive”.

In the case of `CC(=O)O.Cc1c(-c2ccc(O)cc2)n(Cc2ccc(OCCN3CCCCCC3)cc2)c2ccc(O)cc12`, the cytotoxicity call is “active”.

Regarding `COc1ccc(S(=O)(=O)N(C)C[C@@H]2OCCCC[C@H](C)Oc3ccc(NS(=O)(=O)c4ccc(Cl)cc4)cc3C(=O)N([C@H](C)CO)C[C@@H]2C)cc1`, the cytotoxicity call is “active”.

Take `C[C@@H]1CN([C@H](C)CO)C(=O)c2cc(NS(=O)(=O)c3ccc(Cl)cc3)ccc2O[C@@H](C)CCCCO[C@H]1CN(C)S(=O)(=O)c1ccc(F)cc1`: the cytotoxicity call is “active”.

As to `C[C@H](CO)N1C[C@H](C)[C@@H](CN(C)S(=O)(=O)c2ccccc2)Oc2c(NC(=O)C3CC3)cccc2C1=O`, the cytotoxicity call was “inactive”.

With `C[C@@H]1CN([C@H](C)CO)C(=O)c2cc(NC(=O)Nc3cccc4ccccc34)ccc2O[C@H]1CN(C)C(=O)Nc1ccc2c(c1)OCO2`, the cytotoxicity call is “inactive”.

For `C[C@H]1CN([C@@H](C)CO)C(=O)Cc2cc(NC(=O)c3ccncc3)ccc2O[C@@H]1CN(C)S(=O)(=O)c1cccs1`, the cytotoxicity call was “inactive”.

Turning to `C[C@@H]1CCCCO[C@@H](CN(C)S(=O)(=O)c2cccs2)[C@H](C)CN([C@@H](C)CO)C(=O)c2cc(NC(=O)NC3CCCCC3)ccc2O1`, the cytotoxicity call is “inactive”.

On to `C[C@@H]1CN([C@H](C)CO)S(=O)(=O)c2ccc(C#CC3CCCC3)cc2O[C@H]1CN(C)Cc1cncnc1`, for which the cytotoxicity call is “inactive”.

Regarding `CN1C(=O)c2cc(NC(=O)Cc3cccs3)ccc2OC[C@@H]2O[C@H](CC(=O)NCc3ccc(-c4ccccc4)cc3)CC[C@@H]21`, the cytotoxicity call was “active”.

Regarding `COc1ccc(CN(C)C[C@H]2Oc3c(NC(=O)c4cc(C)nn4C)cccc3C(=O)N([C@@H](C)CO)C[C@@H]2C)cc1`, the cytotoxicity call is “inactive”.

Consider `C[C@H]1CN([C@@H](C)CO)C(=O)c2cccc(NC(=O)Nc3ccc(F)cc3)c2O[C@H]1CN(C)Cc1ccc(C(=O)Nc2ccccc2N)cc1`, for which the cytotoxicity call is “active”.

Regarding `Cc1ccc(S(=O)(=O)N2C[C@H](O)COC[C@H]3O[C@H](CC(=O)NCc4ccc5c(c4)OCO5)CC[C@@H]32)cc1`, the cytotoxicity call is “inactive”.

Regarding `CN(C)C(=O)[C@@H]1[C@@H](CO)[C@@H]2Cn3c(ccc(C4=CCCC4)c3=O)[C@H]1N2S(=O)(=O)c1cn(C)cn1`, the cytotoxicity call was “inactive”.

For the compound `C[C@@H]1CN([C@H](C)CO)S(=O)(=O)c2ccc(C#CC(C)(C)O)cc2O[C@@H]1CN(C)Cc1ccncc1`, the cytotoxicity call was “inactive”.

With `C[C@@H]1CN([C@H](C)CO)S(=O)(=O)c2ccc(-c3ccc(F)cc3)cc2O[C@H]1CN(C)S(C)(=O)=O`, the cytotoxicity call was “inactive”.

With `Cl.N=C(N)NC(=N)NCCc1ccccc1`, the cytotoxicity call was “inactive”.

As for `C[C@@H]1CN([C@H](C)CO)C(=O)c2cc(C3=CCCCC3)cnc2O[C@H]1CN(C)C(=O)CN1CCOCC1`, the cytotoxicity call was “active”.

Consider `COc1ccc(S(=O)(=O)N(C)C[C@H]2OCCCC[C@H](C)Oc3ccc(NC(=O)Nc4ccc5c(c4)OCO5)cc3C(=O)N([C@H](C)CO)C[C@H]2C)cc1`, for which the cytotoxicity call is “inactive”.

In the case of `O=C(CN1CCOCC1)NCC[C@H]1CC[C@H](NS(=O)(=O)c2ccc(F)cc2)[C@H](CO)O1`, the cytotoxicity call was “inactive”.

On to `CC(C)NC(=O)N(C)C[C@H]1Oc2c(NC(=O)C3CCCCC3)cccc2C(=O)N([C@H](C)CO)C[C@@H]1C`, for which the cytotoxicity call was “inactive”.

As for `CC(C)(O/N=C(\C(=O)N[C@@H]1C(=O)N2C(C(=O)O)=C(C[N+]3(CCNC(=O)c4ccc(O)c(O)c4Cl)CCCC3)CS[C@H]12)c1csc(N)n1)C(=O)O`, the cytotoxicity call is “inactive”.

On to `COc1ccc(NC(=O)N(C)C[C@H]2OCCCC[C@@H](C)Oc3ccc(NC(=O)Nc4ccccc4)cc3C(=O)N([C@H](C)CO)C[C@@H]2C)cc1`, for which the cytotoxicity call is “active”.

Take `C[C@H](CO)N1C[C@H](C)[C@@H](CN(C)S(=O)(=O)c2cn(C)cn2)Oc2c(NC(=O)Nc3ccccc3)cccc2C1=O`: the cytotoxicity call was “inactive”.

As for `CCOc1nc(N2CCOCC2)nc(N2CCOCC2)n1`, the cytotoxicity call is “inactive”.

Regarding `CC(C)(C)[S@](=O)N1Cc2cc(C(=O)N[C@@H]3CCN(Cc4ccccc4)C3)nc(-c3cccc(-c4ccncc4)c3)c2[C@@H]1CCO`, the cytotoxicity call is “inactive”.

`CC(C)NC(=O)N(C)C[C@@H]1OCCCC[C@@H](C)Oc2ccc(NC(=O)Nc3ccccc3)cc2C(=O)N([C@@H](C)CO)C[C@@H]1C`: the cytotoxicity call is “inactive”.

`CC(C)CC#Cc1ccc2c(c1)O[C@@H](CN(C)C(=O)Cc1ccccn1)[C@@H](C)CN([C@@H](C)CO)S2(=O)=O`: the cytotoxicity call is “inactive”.

In the case of `CCOC(=O)COc1ccc2c(=O)cc(-c3ccccc3)oc2c1`, the cytotoxicity call is “active”.

`C[C@@H]1CCCCO[C@H](CN(C)C(=O)NC2CCCCC2)[C@@H](C)CN([C@H](C)CO)C(=O)c2cc(NC(=O)Nc3ccccc3)ccc2O1`: the cytotoxicity call was “inactive”.

With `C[C@@H]1CN([C@H](C)CO)C(=O)c2c(c3ccccc3n2C)-c2ccccc2CO[C@@H]1CN(C)Cc1cccc(O)c1`, the cytotoxicity call was “inactive”.

With `Cc1noc(C)c1NC(=O)Nc1cccc2c1O[C@H](CN(C)C(=O)NC(C)C)[C@H](C)CN([C@@H](C)CO)C2=O`, the cytotoxicity call was “inactive”.

`C[C@@H]1CCCCO[C@H](CN(C)Cc2ccc(C(F)(F)F)cc2)[C@@H](C)CN([C@H](C)CO)C(=O)c2cc(NC(=O)Cc3ccccc3)ccc2O1`: the cytotoxicity call was “inactive”.

As to `C[C@@H]1CN([C@H](C)CO)C(=O)c2cc(NS(=O)(=O)c3ccccc3)ccc2O[C@@H](C)CCCCO[C@@H]1CN(C)Cc1ccc(Cl)c(Cl)c1`, the cytotoxicity call was “active”.

For the compound `O=C(C[C@H]1CC[C@@H]2[C@H](COC[C@@H](O)CN2S(=O)(=O)c2ccccc2)O1)N[C@@H]1CCN(Cc2ccccc2)C1`, the cytotoxicity call was “inactive”.

With `COCCOC(=O)N1C(=O)[C@@]2(c3cc(C#Cc4ccc(OC)cc4)ccc31)[C@H](c1ccc(OCCO)cc1)N1[C@H](c3ccccc3)[C@H](c3ccccc3)OC(=O)[C@H]1[C@@H]2C(N)=O`, the cytotoxicity call was “inactive”.

Consider `CC(C)NC(=O)Nc1ccc2c(c1)CC(=O)N([C@H](C)CO)C[C@@H](C)[C@@H](CN(C)Cc1ccc3c(c1)OCO3)O2`, for which the cytotoxicity call was “inactive”.

For `COc1ccc(NC(=O)Nc2ccc3c(c2)C(=O)N([C@H](C)CO)C[C@H](C)[C@H](CN(C)Cc2ccccc2)OCCCC[C@H](C)O3)cc1`, the cytotoxicity call was “active”.

With `O=Cc1ccc[nH]1`, the cytotoxicity call was “inactive”.

With `Cc1ccc(S(=O)(=O)Nc2ccc3c(c2)C(=O)N([C@H](C)CO)C[C@@H](C)[C@H](CN(C)Cc2ccc(-c4ccccc4)cc2)O3)cc1`, the cytotoxicity call was “inactive”.

Turning to `C[C@@H]1CCCCO[C@@H](CN(C)Cc2ccc(C(F)(F)F)cc2)[C@@H](C)CN([C@@H](C)CO)C(=O)c2cc(NC(=O)Nc3ccc(C(F)(F)F)cc3)ccc2O1`, the cytotoxicity call was “inactive”.

Turning to `CC(C)(C)[S@](=O)N1Cc2cc(C(=O)N3CCc4ccccc4C3)nc(-c3cccc(-c4cccnc4)c3)c2[C@@H]1CCO`, the cytotoxicity call was “inactive”.

Regarding `C[C@@H]1CCCCO[C@H](CN(C)Cc2ccc3c(c2)OCO3)[C@H](C)CN([C@@H](C)CO)C(=O)c2cc(NC(=O)Nc3ccc(C(F)(F)F)cc3)ccc2O1`, the cytotoxicity call is “active”.

The values above are taken from the antibiotic and cytotoxicity screens of Wong et al. (2023).
